Source: PubChem BioAssay (National Center for Advancing Translational Sciences (NCATS))
Rows were chosen to be rich in hits. Some 10% of all compounds tested hit in one or more screens of this group.
FLuc inh-1 = Photinus pyralis luciferase inhibition; P08659; purified P. pyralis luciferase, luminescence, biochemical; Potency, µM (highest dose often 115 µM), hits mostly inhibitors; hit rate 2.5% among 76,000; AID 1347043; also: % is scaled to controls: 0 for no effect and ±100 for the full control effect; nearly all actives have a fitted effect of over 65% in size
Target sequence (P08659 whole entry, looked up): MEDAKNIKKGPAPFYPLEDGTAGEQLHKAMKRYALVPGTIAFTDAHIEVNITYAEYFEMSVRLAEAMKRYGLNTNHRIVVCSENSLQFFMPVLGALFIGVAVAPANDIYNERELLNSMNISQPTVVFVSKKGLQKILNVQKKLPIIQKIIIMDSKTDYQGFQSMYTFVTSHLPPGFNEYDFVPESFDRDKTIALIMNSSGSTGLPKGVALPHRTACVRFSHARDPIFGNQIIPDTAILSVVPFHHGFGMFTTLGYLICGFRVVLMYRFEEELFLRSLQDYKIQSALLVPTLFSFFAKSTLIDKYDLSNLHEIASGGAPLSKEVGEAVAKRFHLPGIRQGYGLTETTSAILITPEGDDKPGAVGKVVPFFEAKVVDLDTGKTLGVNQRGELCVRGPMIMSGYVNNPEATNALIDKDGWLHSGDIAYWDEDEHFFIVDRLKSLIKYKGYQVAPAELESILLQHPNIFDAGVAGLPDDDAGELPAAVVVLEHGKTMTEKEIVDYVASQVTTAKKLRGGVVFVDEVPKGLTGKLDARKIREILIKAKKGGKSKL
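FLuc 10nM, D-luciferin 10uM, ATP 10uM, Mg acetate 10mM, Tris acetate pH 7.5, Tween/BSA; cpd qHTS; enzyme added last; CCD luminescence.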
NPR1 antag = blocks ANP-stimulated signaling of human Npr1 receptor; hit rate 1.6% among 76,000; HEK293 hNpr1 GloSensor cGMP, ANP-stimulated luminescence; Potency, µM (series often up to 46.3 µM), inactives show at the highest dose activity change, negative = inhibition, hits mostly inhibitors; AID 1347048; calls by dose curve; also: % is scaled to controls: 0 for no effect and ±100 for the full control effect; nearly all actives have a fitted effect of over 60% in size
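HEK293 cells stably expressing human Npr1 and cGMP GloSensor pGS-40F, loaded 2 h with 2% GloSensor reagent, given compound 30 min at room temperature. Luminescence read before and 20 min after 0.1 nM hNppA.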
GPT2 inhibitor = inhibitors of human GPT2 alanine aminotransferase; AID 1671188; Recombinant GPT2, coupled pyruvate oxidase/HRP Amplex Red fluorescence; Potency, µM (highest dose often 57.7 µM), without a hit: at the highest dose activity change, negative = inhibition, usual class: inhibitors; hit rate 0.25% among 100,000; Q8TD30; also: % is scaled to controls: 0 for no effect and ±100 for the full control effect; nearly all actives have a fitted effect of over 60% in size
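Fluorescence read-out: pyruvate from GPT2 turnover coupled to pyruvate oxidase, HRP and Amplex Red (0.2mM ThPP, 0.2U/mL PO and HRP, 50uM Amplex final). Substrates 250uM a-KG, 2mM L-alanine; enzyme 10ng/uL; 30 min RT.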
HEK293 tox = HEK 293 cell cytotoxicity | HEK 293 viability, ATP luminescence (CellTiter-Glo), 48-72 h | hit rate 6.6% among 94,000 | Potency, µM (doses to about 115 µM), for inactives: at the highest dose activity change, negative = cytotoxicity, hits mostly inhibitors; also: % is scaled to controls: 0 for no effect and ±100 for the full control effect; nearly all actives have a fitted effect of over 60% in size
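CellTiter-Glo luminescence (cellular ATP) was read after 48 or 72 hr of compound exposure at 37 degree Celsius. Cells were HEK 293 plated at 250 cells/well.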
NIH3T3 tox = kills NIH 3T3 cells; hit rate 4.3% among 94,000; NIH 3T3 viability, CellTiter-Glo ATP luminescence, 48-72 h; Potency, µM (highest dose often 96.7 µM), inactives show at the highest dose activity change, negative = cytotoxicity, usual class: inhibitors; AID 1345082; also: % is scaled to controls: 0 for no effect and ±100 for the full control effect; nearly all actives have a fitted effect of over 55% in size
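First NIH 3T3 cells are plated at 400 cells/well; next compound is pinned in; then plates incubate 48 or 72 hr at 37 °C; finally CellTiter-Glo is added and luminescence read after 10 min.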
FLuc SDR no ATP = stabilizes firefly luciferase without ATP. AID 1963318. shares compounds with FLuc inh-1. hit rate 7.8% among 1,300. Potency, µM (highest dose often 32.7 µM), without a hit: at the top dose activation (signal gain), actives largely listed as activators. Purified FLuc-C-HiBiT, Nano-Glo HiBiT luminescence, no ATP; also: nearly all actives have a fitted effect of over 55% in size
FLuc SDR ATP = firefly luciferase binding stabilization, ATP added; shares compounds with FLuc inh-1; purified FLuc-C-HiBiT + ATP, HiBiT complementation luminescence; Potency, µM (top dose mostly 32.7 µM), without a hit: at the top dose activation (gain of signal), actives largely listed as activators; hit rate 8.7% among 1,300; AID 1963319;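 also: signal reports ligand binding via conformational change of the enzyme rather than luciferase catalysis; % of control where 0% means no effect; nearly all actives have a fitted effect of over 55% in size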
FLuc inh-2 = firefly luciferase enzyme inhibition. shares compounds with FLuc inh-1. purified FLuc-C-HiBiT enzyme, luciferin luminescence. Potency, µM (series often up to 32.7 µM), for the others: at the highest dose activity change, negative = inhibition, usual class: inhibitors. hit rate 42% among 1,300. AID 1963320; also: % is scaled to controls: 0 for no effect and ±100 for the full control effect; nearly all actives have a fitted effect of over 70% in size
The depositor's hits bear a star; i = inactive; ? = inconclusive; nt = no result shown; [ ] = another dose, or the depositor's remark. Unless noted, calls follow the shape of the dose curve; as a rule, active = well fitted curve in the direction sought with a large enough effect; inconclusive = small, poorly fitted or top-dose-only effect, or another doubt; inactive = no such curve, though single readings can be large; an effect the other way counts as inactive or inconclusive. Potency is read from the fitted curve at half-maximal effect.

SMILES | FLuc inh-1 | NPR1 antag | GPT2 inhibitor | HEK293 tox | NIH3T3 tox | FLuc SDR no ATP | FLuc SDR ATP | FLuc inh-2
O=C(NCC1CCCCC1)c1nc2sccn2c1-c1cccnc1 | nt | nt | i | -30% | ? | nt | nt | nt
Cc1ccc(NC(=O)N2CCC(CCNC(=O)C3CCC3)CC2)cc1F | 11µM* | -23% | 1% | -12% | -24% | ? | ? | ?
COc1cccc(Nc2nc(-c3ccccc3)no2)c1 | 0.79µM* | 8.9µM* | 1% | ? | 45µM* | ? | ? | 6.2µM*
CN(CC1CCOCC1)C(=O)c1ccsc1 | i | -2% | i | 12% | 3% | nt | nt | nt
COc1ccc(C(=O)NCCn2cccc2-c2nc(-c3ccccc3)no2)cc1 | 2.5µM* | ? | i | -24% | -3% | ? | ? | 2.8µM*
Cc1noc(C2CC3(CCN(C(=O)CCc4ccccc4)CC3)CN2C)n1 (centres undefined) | i | -9% | -56% | -15% | -29% | nt | nt | nt
Cc1ccc(-c2cc(C(=O)NCc3ccc(F)cc3)c3cnn(C)c3n2)cc1 | nt | nt | i | ? | ? | nt | nt | nt
CC1CCN(C(=O)c2cc3c(s2)CCC(C(=O)O)C3)CC1 (centres undefined) | 13µM* | 0% | -7% | -9% | -30% | 10% | 19% | ?
CCc1noc(-c2cccn3c(CNC(=O)c4ccco4)nnc23)n1 | i | 1% | i | i | -13% | nt | nt | nt
COCCNC(=O)CCCN1C(=O)COc2ccc(C(=O)COc3cc(C)ccc3Cl)cc21 | i | -17% | 0% | ? | -11% | nt | nt | nt
CC1CCN(c2ncnc3c2cnn3-c2ccccc2)CC1 | nt | nt | nt | nt | nt | 23% | ? | 6.2µM*
O=C(NC1CCN(c2nccc(Nc3ccccc3F)n2)CC1)c1ccccc1 | nt | nt | i | ? | ? | nt | nt | nt
c1c(-c2nc(C3CCOC3)no2)sc2c1CCCC2 (centres undefined) | 0.63µM* | 8.9µM* | i | ? | ? | 21% | ? | 5.6µM*
CCOc1cccc2cc(-c3nc(-c4ccccc4C)no3)c(=O)oc12 | nt | nt | nt | nt | nt | ? | ? | ?
COCC(C)Nc1ncnc2c1cnn2-c1cccc(Cl)c1 (centres undefined) | nt | nt | nt | nt | nt | 23% | 16% | ?
COc1cc2c(c(OC)c1OC)C(c1cc3c(cc1Cl)OCO3)CC(=O)N2 (centres undefined) | i | 2% | -10%[11.5 µM] | ? | ? | nt | nt | nt
Cc1c(-c2ccccc2F)[nH]c2ccc(CNC(=O)C3C=CCN3)cc12 (centres undefined) | 10µM* | -23% | 0% | ? | ? | 19% | 13% | ?
Cc1ccc(OCC(=O)N2CC(Oc3ccc(-c4nc(-c5ccccc5)no4)cc3)C2)cc1 | ? | 1% | i | 22% | 1% | nt | nt | nt
CCCOc1ccccc1C(=O)Nc1ccc(-c2nc3ccc(C)cc3s2)cc1 | nt | nt | nt | nt | nt | ? | ? | 6.2µM*
CC(=O)Nc1cccc(-c2csc(CN3CCCC(C)(NC(C)=O)C3)c2)c1 (centres undefined) | i | -1%[70.6 µM] | i | ? | -14%[138 µM] | nt | nt | nt
COc1cccc(CN2CCCCCCNC(=O)[C@@H]3C[C@@H](C(=O)N4CCc5ccccc5C4)C[C@@H]32)c1 | i | -11% | -5% | ? | ? | nt | nt | nt
O=C(Nc1ccccc1)c1nc2c(o1)CCN(Cc1ccc(O)cc1)CC2 | 0.56µM* | 25µM* | 1%[88.5 µM] | ? | -30%[138 µM] | ? | ? | 5.1µM*
COC[C@@H]1CN(Cc2ccc(OC)c(C)c2)C[C@H]1C(=O)N(C)C | i | -8% | i | -15% | 3% | nt | nt | nt
COCCNc1ncc(-c2ccncc2)c2c1OCC2 | i | 4%[70.6 µM] | i | -26%[230 µM] | ? | nt | nt | nt
Cc1ccc(NC(=O)N2CCC(CCNC(=O)C3CC3)CC2)cc1 | 10µM* | -5% | i | ? | -19% | ? | ? | ?
SMILES | FLuc inh-1 | NPR1 antag | GPT2 inhibitor | HEK293 tox | NIH3T3 tox | FLuc SDR no ATP | FLuc SDR ATP | FLuc inh-2
CC1=C[C@@H](CNC(=O)c2ccncc2)[C@H](C(C)C)C[C@H]1CC(=O)N1CCOCC1 | 13µM* | ? | -8%[88.5 µM] | -11%[172 µM] | -2%[138 µM] | 10%[49.3 µM] | 14%[49.3 µM] | -13%[49.3 µM]
CC1(C)C(=O)N(CC2CCOCC2)[C@H]2CN(Cc3ccccc3O)C[C@H]2[S+]1(=O)[O-] | i | 0%[70.6 µM] | i | -20%[172 µM] | ? | nt | nt | nt
CCC(=O)Nc1cc(-c2nc3ccccc3s2)c(Cl)cc1Cl | nt | nt | nt | nt | nt | 17% | 11% | -5%
OC[C@@H]1CN(c2ccc(-c3nc(-c4cccc(C(F)(F)F)c4)no3)cn2)C[C@H]1CO | i | -23% | i | ? | -30% | nt | nt | nt
CC(C)c1ccc(C2=CC(c3ccc(C(C)C)cc3)n3nnnc3N2)cc1 (centres undefined) | nt | nt | nt | nt | nt | 11% | 10% | 0%
CCCOC(=O)CSc1ncnc2sc3c(c12)CCC(C)C3 (centres undefined) | nt | nt | nt | nt | nt | 16% | 11% | ?
COc1ccc(-c2nc3ccccc3s2)cc1NC(=O)c1cc(OC)c(OC)c(OC)c1 | nt | nt | nt | nt | nt | 14% | 10% | ?
COC[C@@H]1CN(Cc2ccc(C)o2)C[C@H]1C(=O)N(C)C | i | 5% | 4% | -24% | -24% | nt | nt | nt
Cc1ccc(-c2cccc(COc3cnc4c(ccn4CC(=O)O)c3)c2)cc1C | nt | nt | nt | nt | nt | 10%[49.3 µM] | 7%[49.3 µM] | ?
CCOc1cccc(CNC(=O)C2CCN(c3cc(C(F)(F)F)ncn3)CC2)c1 | i | ? | i | ? | ? | nt | nt | nt
FC(F)(F)c1cc(-c2nc3ccccc3s2)cc(C(F)(F)F)c1 | nt | nt | nt | nt | nt | 13% | 12% | ?
COc1ccc(C(=O)Nc2ccc(-c3nc4ccccc4s3)cc2C)cc1Cl | nt | nt | nt | nt | nt | 10% | 8% | -4%
O=C(c1ccccc1F)N1CCc2nc(C3CC3)nc(-c3ccc(Cl)cc3)c2C1 | nt | nt | 3% | -17% | ? | nt | nt | nt
CCc1ccc(NC(=O)N2CCCC(c3noc(COc4ccccc4)n3)C2)cc1 (centres undefined) | 1.4µM* | ? | i | ? | ? | ? | ? | 2.8µM*
CNC(=O)CCn1ncc2cc(OCc3ccccc3-c3cnc(OC)nc3)ccc21 | ? | -2%[70.6 µM] | i | ? | -24%[138 µM] | nt | nt | nt
CC(=O)N1CCC(c2nn(-c3ccc(Cl)cc3)c(=O)[nH]2)CC1 | i | 17%[70.6 µM] | i | -8%[172 µM] | -26%[138 µM] | nt | nt | nt
COc1cccc(CC(=O)N2CCCCCCNC(=O)CC2c2ccccc2)c1 (centres undefined) | i | 4% | i | -12% | -11% | nt | nt | nt
